# Rows were chosen to be rich in hits. Some 9.8% of all compounds tested hit in one or more screens of this group.
# KDM4E inh: blocks human JMJD2E demethylase activity; JMJD2E catalytic domain, FDH-coupled NADH fluorescence (FDH is formaldehyde dehydrogenase); Potency, µM (top dose mostly 57.1 µM), hits mostly inhibitors; B2RXH2; hit rate 1.6% among 230,000; also: nearly all actives have a fitted effect of over 50% in size
# CBFb RUNX1 block: CBF-beta/RUNX1 interaction disruption. Q01196+Q13951. AlphaScreen CBFb-His/RUNX1-biotin binding, biochemical. Potency, µM (series often up to 59.8 µM), most hits filed as inhibitors. 230,000 tested, under 10 active; active = well fitted curve in the direction sought with a large enough effect; inconclusive = small, poorly fitted or top-dose-only effect, or another doubt; inactive = no such curve, though single readings can be large; an effect the other way counts as inactive or inconclusive
#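 CBFb-His/RUNX1-biotin, 30 nM each, preincubated 20 min RT; compound 15 min RT; Ni + streptavidin beads 50 ng each, 90 min RT; AlphaScreen read.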
# HTT ATP protect: Huntington cell model cytoprotection by ATP luminescence | PC12 HTT-Q103 induced, cytoprotection, ATP luminescence, 40 h | Potency, µM (highest dose often 56.4 µM), usual class: activators | hit rate 0.14% among 230,000; active = well fitted curve in the direction sought with a large enough effect; inconclusive = small, poorly fitted or top-dose-only effect, or another doubt; inactive = no such curve, though single readings can be large; an effect the other way counts as inactive or inconclusive; also: nearly all actives have a fitted effect of over 45% in size
#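 Compounds added alongside 100 nM tebufenozide, which induces toxic Q103 huntingtin exon 1-GFP in stable PC12 cells; surviving cells quantified by luminescent ATP measurement. Medium: phenol red-free DMEM, 5% equine and 5% calf serum.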
# HPGD inh: HPGD (human) dehydrogenase inhibition; Potency, µM, most hits filed as inhibitors; purified HPGD, NADH fluorescence kinetic, PGE2 substrate; hit rate 4.3% among 150,000; P15428
# Target sequence (P15428 whole entry, looked up): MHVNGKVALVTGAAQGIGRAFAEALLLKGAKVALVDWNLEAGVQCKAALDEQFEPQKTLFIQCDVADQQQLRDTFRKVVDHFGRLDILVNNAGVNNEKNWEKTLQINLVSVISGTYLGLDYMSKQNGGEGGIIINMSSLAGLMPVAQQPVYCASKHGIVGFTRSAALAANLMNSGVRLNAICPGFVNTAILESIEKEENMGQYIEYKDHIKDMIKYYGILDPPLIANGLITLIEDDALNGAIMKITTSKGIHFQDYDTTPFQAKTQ
#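 20 nM HPGD preincubated 15 min at room temperature with compound in 50 mM Tris-HCl pH 8, 0.01% Tween 20. Started with 1 mM NAD+ and 30 uM prostaglandin E2; NADH fluorescence (360/450 nm) read 5 times over 30-s intervals, last minus first.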
# HTT aggregate: inhibitors of mutant huntingtin aggregate formation in PC12 cells | Potency, µM (top dose mostly 46.1 µM), actives largely listed as inhibitors | AID 1688 | hit rate 1.1% among 220,000 | PC12 HttQ103-GFP aggregates, Acumen cytometry, 40 h; active = well fitted curve in the direction sought with a large enough effect; inconclusive = small, poorly fitted or top-dose-only effect, or another doubt; inactive = no such curve, though single readings can be large; an effect the other way counts as inactive or inconclusive; also: nearly all actives have a fitted effect of over 60% in size
#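 Aggregates are detected as GFP objects 1–25 µm with signal 6 STDEV over background in lysates of induced PC12 cells. These carry Huntingtin exon 1 with 103 glutamines fused to GFP under an ecdysone promoter; compounds titrated.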
# ALDH1A1 block: inhibitors of human aldehyde dehydrogenase 1A1; P00352; Purified ALDH1A1, NADH fluorescence, propionaldehyde substrate; Potency, µM (titrated, usually from 75.3 µM), usual class: inhibitors; hit rate 7.3% among 220,000
# Target sequence (P00352 whole entry, looked up): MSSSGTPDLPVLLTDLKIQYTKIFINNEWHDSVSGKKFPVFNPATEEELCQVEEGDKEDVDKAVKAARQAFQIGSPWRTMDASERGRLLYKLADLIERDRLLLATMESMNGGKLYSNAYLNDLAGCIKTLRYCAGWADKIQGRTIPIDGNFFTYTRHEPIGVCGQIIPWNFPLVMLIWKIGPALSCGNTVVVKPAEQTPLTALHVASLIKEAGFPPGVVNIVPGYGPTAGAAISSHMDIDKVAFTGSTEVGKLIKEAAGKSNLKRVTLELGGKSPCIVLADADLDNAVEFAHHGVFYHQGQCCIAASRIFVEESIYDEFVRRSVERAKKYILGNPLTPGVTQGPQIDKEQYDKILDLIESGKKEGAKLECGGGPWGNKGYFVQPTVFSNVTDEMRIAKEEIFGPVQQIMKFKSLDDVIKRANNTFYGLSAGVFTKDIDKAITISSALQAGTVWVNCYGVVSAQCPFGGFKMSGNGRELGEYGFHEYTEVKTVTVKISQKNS
# Numbers stand for hits; – = inactive; ? = inconclusive; · = not tested or not shown; [ ] = another dose, or the depositor's remark. Unless noted, calls follow the shape of the dose curve; as a rule, active = well fitted inhibition curve with a large enough effect (not every such curve was filed as active); inconclusive = small, poorly fitted or top-dose-only effect, or another doubt; inactive = no such curve, though single readings can be large or run the other way.
SMILES,KDM4E inh,CBFb RUNX1 block,HTT ATP protect,HPGD inh,HTT aggregate,ALDH1A1 block
Cc1ccc(C(=O)CC(=O)c2cc(Cl)ccc2O)cc1,?,–,–,28µM,?,–
Cc1cc(C)nc(-n2ncc3c2CC(c2ccc(F)cc2)CC3=O)n1 (configuration not stated),–,–,–,·,–,–
COc1ccc(NS(=O)(=O)c2cc(C)ccc2C)cc1,–,–,–,14µM,–,0.56µM
Cc1ccccc1Nc1nc(N)nc(CSCc2c(C)noc2C)n1,–,–,–[0.074 µM],–,–,14µM
O=C(O)C1=CCNCC1,–,–,–,–,·,–
CCCc1ccc(C(=O)Cn2nc(C(=O)O)c3ccccc3c2=O)cc1,–,–,·,·,–,–
O=S(=O)(c1ccccc1)N1CCC[C@@]2(CCN(Cc3ccccc3)C2)C1,·,·,–,–,·,–
O=C(CCC1CCCC1)Nc1ccccc1-c1ccccc1,–,–,–[10 µM],–,?,20µM
CCOC(=O)CSc1nc(=O)n2ccc(C)cc2n1,?,–,–,·,–,–
CNc1nc(N)nc(-c2cc(Cl)ccc2OC)n1,–,–,–[10 µM],·,–[9.22 µM],?
COc1ccc2c(c1OC)C(=O)N(c1cccc(C)c1)C2=O,–,–,–,–,–,5.01µM
O=C(NCCc1ccccc1)C1CCN(C(=O)c2ccc([N+](=O)[O-])cc2)CC1,–,–,·,·,–,–
COCCCNC(=O)c1cc(C)nn1-c1ccccc1,–,–,–[10 µM],·,–[9.22 µM],·
COC(=O)C1(Cc2ccc(O)c(CC3OC3(C)C)c2)OC(=O)C(O)=C1c1ccc(O)cc1 (configuration not stated),?,–,–[10 µM],·,–[9.22 µM],·
O=C(Cc1cccs1)NC1CCCC1,–,–,–[10 µM],·,–[9.22 µM],–
CCCCCC(=O)NNC(=O)Cc1ccc([N+](=O)[O-])cc1,–,–,–,·,–,–
O=C(O)CCCCCNc1ccc2nsnc2c1[N+](=O)[O-],–,–,–[1.9 µM],28µM,–,–
Cc1cc(C)c(NC(=O)C2CSCCS2)c(C)c1 (configuration not stated),–,–,–[10 µM],22.4µM,–,–
O=C(CNC(=S)NC(=O)c1ccccc1Br)c1ccccc1,–,–,–,·,?,18µM
CCC1CSC(Nc2ccc(C(=O)/C=C/c3ccc(OC)c(OC)c3)cc2)=N1 (configuration not stated),?,–,–[10 µM],18µM,?,?
CN1C(=O)c2ccc(NC(=O)c3ccc(N4CCCCC4)c([N+](=O)[O-])c3)cc2C1=O,?,–,–[10 µM],?,–,?
CC1(C)c2ssc(=S)c2-c2ccccc2N1C(=O)c1ccco1,–,–,–[10 µM],–,–,–
CC(C)CN1CC[C@@]2(CCCN(C(=O)c3cnccn3)C2)C1,·,·,–,–,·,–
O=C(C1CCN(C2CC(=O)N(c3ccc(Cl)cc3)C2=O)CC1)N1CCOCC1 (configuration not stated),–,–,–,–,–,13µM
Cc1c(O)c2c3c(cccc3c1O)C(=O)N(c1ccccc1)C2=O,–,–,·,–,20µM,–
SMILES,KDM4E inh,CBFb RUNX1 block,HTT ATP protect,HPGD inh,HTT aggregate,ALDH1A1 block
Cc1ccc(S(=O)(=O)N2CCN(CC(=O)N/N=C\c3ccc(Cl)c([N+](=O)[O-])c3)CC2)cc1,–,–,–[10 µM],–,–,8.9µM
O=C(NCCN1CCc2ccccc2C1)C1CC(=O)N(C2CCCC2)C1 (configuration not stated),–,–,–,?,?,35µM
Cc1oc(-c2ccccc2)cc1C(=O)Nc1ccc2ccccc2c1,–,–,–,?,–,31.6µM
CCCn1c(Sc2nc3c(c(=O)[nH]c(=O)n3C)n2CCC)nc2c1c(=O)[nH]c(=O)n2C,–,–,–,14.1µM,–,–
CC(C)C(NC(=O)CSc1ccc(Cl)cc1)C(C)C,–,–,–,13µM,–,–
CC1CCN(C(=O)c2cc3ccccc3o2)CC1,–,–,–[0.074 µM],11µM,–,?
CC(=O)c1ccc(OC(C)C)c(CSc2nc(O)cc(=O)[nH]2)c1,–,–,–,3.55µM,?,?
CC(=O)Nc1ccccc1,–,–,–,–,–,–
CSc1ncccc1C(=O)OCC(=O)c1ccc(Br)s1,–,–,–[10 µM],·,–,–
Cc1cccc(N2C(=O)CC(N3CCN(Cc4ccc(Cl)cc4)CC3)C2=O)c1 (configuration not stated),–,–,–,–,–,?
O=C(CCNS(=O)(=O)c1ccc(Br)cc1)NC1CCCCC1,–,–,–,·,–,–
Cc1c(CN(C)C(=O)c2sc3cc(Cl)ccc3c2Cl)cnn1C,–,–,–,20µM,?,?
COc1cc(C2C3=C(CC(C)(C)CC3=O)N(C)C(=O)N2C)cc(OC)c1OC (configuration not stated),–,–,–,–,–,–
O=C(CCc1nc2ccccc2c(=O)[nH]1)OCCOc1ccc(Cl)cc1,–,–,–,·,–,–
O=C(CC1(O)C(=O)N(Cc2ccccc2Cl)c2ccccc21)c1ccco1 (configuration not stated),–,–,–[0.074 µM],–,–,1.3µM
CCOc1ccccc1-c1nnc2n1N=C(c1cc(OC)cc(OC)c1)CS2,·,–,·,·,·,·
S=C(NCC1CCCO1)Nc1ccc(Cl)cc1Cl (configuration not stated),–,–,–[10 µM],28.2µM,–,–
CCOc1ccccc1C(=O)NC1CC2CCCC(C1)N2Cc1nnnn1Cc1ccco1 (configuration not stated),–,–,–,–,–,1µM
Cc1ccc(NC(=O)c2cc(N3C(=O)C=CC3=O)ccc2Cl)cc1C,–,–,–[10 µM],3.2µM,–,2.2µM
CC1CCN(C(=O)c2cc(-c3ccccc3O)on2)CC1,–,–,–,14µM,–,14µM
O=C(NC(=S)Nc1ccc(Cl)cn1)c1cccs1,–,–,–,–,–,?
CCOc1ccc(OCc2cccc(C(=O)N3CCCCCC3)c2)cc1,–,–,·,·,–,35µM
O=C(O)CNc1nc(-c2ccccc2)c2cc([N+](=O)[O-])ccc2n1,–,–,–[10 µM],–,–,17.8µM
Cc1ccc(Cl)cc1N1CCN(CC(=O)Nc2ccc3[nH]c(=O)[nH]c3c2)CC1,–,–,–[10 µM],–,–,22µM
O=C(Oc1ccccc1C(=O)Nc1ccccc1)c1ccc(Br)c([N+](=O)[O-])c1,–,–,–[10 µM],–,–,14µM
SMILES,KDM4E inh,CBFb RUNX1 block,HTT ATP protect,HPGD inh,HTT aggregate,ALDH1A1 block
COc1ccc(CNC(=O)Cn2ncn3cccc3c2=O)cc1,–,–,·,·,–,–
O=c1c(-c2ccc(O)cc2)coc2cc(OC3OC(CO)C(O)C(O)C3O)cc(O)c12 (configuration not stated),–,–,·,?,–,–
COc1cc(/C=C2/S/C(=N/S(=O)(=O)c3ccccc3)NC2=O)c([N+](=O)[O-])cc1OC,–,–,–,5µM,?,–
COc1ccc(NC(=O)CC#N)cc1OC,–,–,–,–,–,–
Nn1c(Cc2ccc(Br)cc2)n[nH]c1=S,–,–,–[10 µM],·,–,11.2µM
COC(=O)c1cc(NC(=O)c2cccc(C(F)(F)F)c2)c(=O)oc1C/C=N/OCc1cccc(Cl)c1Cl,20µM,–,–,–,–,–

# High-throughput results: PubChem BioAssay, National Center for Advancing Translational Sciences (NCATS)
